PubChem BioAssay (Tox21)
Results filed as inconclusive are left out. Active and inactive are the calls of the source. Calls come from the whole dose curve; as a rule, active = well fitted curve in the direction sought with a large enough effect in the repeat runs; inconclusive = weak or mixed curves; inactive = no such curve, though single readings can be large; an effect the other way counts as inactive or inconclusive.

How the values were obtained:
[1] = qHTS RealTime-Glo MT Cell Viability Assay in HepG2 cells - 24 hour (AID 1224867); note: nearly all actives have a fitted effect of over 50% in size
How it was run: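 HepG2 suspension premixed with RealTime-Glo reagents is plated at 600 cells per well and left 5 h at 37 C/5% CO2. Compounds in DMSO then go in, and bioluminescence reflecting viable cell number is recorded over 40 h.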

[2] = qHTS RealTime-Glo MT Cell Viability Assay in HEK293 cells - 32 hour (AID 1224868); note: top concentration of the series differs between compounds; nearly all actives have a fitted effect of over 50% in size
How it was run: (§1)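 Reads taken at 0, 8, 16, 24, 32 and 40 h from the same wells. HEK293 cells (600/well) carried RealTime-Glo reagents from seeding, with compound added after a 5 h settle at 37 C.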

[3] = A CellTox Green Cytotoxicity Assay to monitor cytotoxicity in HEK293 cells - 0 hour (AID 1224869); note: nearly all actives have a fitted effect of over 50% in size
How it was run: (§2)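 Cytotoxicity was tracked continuously in HEK293 cells by a DNA-binding dye excluded from viable cells. Compounds were transferred in DMSO 5 h after seeding; fluorescence was recorded at intervals up to 40 h.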

[4] = qHTS RealTime-Glo MT Cell Viability Assay in HepG2 cells - 40 hour (AID 1224870); note: nearly all actives have a fitted effect of over 50% in size
How it was run: (§3)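 Real-time viability: cells seeded at 600 per well together with NanoLuc and cell-permeant prosubstrate, compounds added after 5 h incubation. Luminescence tracked at 0, 8, 16, 24, 32 and 40 h of exposure.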

[5] = A CellTox Green Cytotoxicity Assay to monitor cytotoxicity in HEK293 cells - 40 hour (AID 1224871); note: nearly all actives have a fitted effect of over 45% in size
How it was run: as §2

[6] = qHTS RealTime-Glo MT Cell Viability Assay in HEK293 cells - 16 hour (AID 1224872)
How it was run: as §1

[7] = qHTS RealTime-Glo MT Cell Viability Assay in HepG2 cells - 8 hour (AID 1224873); note: nearly all actives have a fitted effect of over 55% in size
How it was run: as §3

[8] = qHTS RealTime-Glo MT Cell Viability Assay in HEK293 cells - 40 hour (AID 1224874); conditions: RealTime-Glo luminescence; max response: stronger effect = lower value; note: nearly all actives have a fitted effect of over 50% in size
How it was run: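 Nonlytic bioluminescent viability monitoring. HEK293 at 600 cells/well with reagent; 5 h settle; compound transfer by pintool; plates held at 37 C and read at set time points.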

[9] = A CellTox Green Cytotoxicity Assay to monitor cytotoxicity in HEK293 cells - 24 hour (AID 1224875); note: series mostly up to about 77 µM; nearly all actives have a fitted effect of over 45% in size
How it was run: as §2
% is set by controls: 0 for no effect and ±100 for the full control effect.

Nc1cc(C(=O)O)ccc1Cl
inactive: outcome [1] | Potency [2] | Potency [3] | outcome [4] | Potency [5] | Potency [6] | outcome [7] | max response [8] 6.48% | Potency [9]

O=C(O)c1ccccc1C(=O)Nc1ccc(S(=O)(=O)Nc2nccs2)cc1
inactive: outcome [1] | Potency [2] | Potency [3] | outcome [4] | Potency [5] | Potency [6] | outcome [7] | max response [8] -1.33% | Potency [9]

O=C1OC(=O)c2ccccc21
inactive: outcome [1] | Potency [2] | Potency [3] | outcome [4] | Potency [5] | Potency [6] | outcome [7] | max response [8] -12.4% | Potency [9]

O=C(Oc1ccccc1C(=O)O)c1ccccc1O
inactive: outcome [1] | Potency [2] | Potency [3] | outcome [4] | Potency [5] | Potency [6] | outcome [7] | max response [8] 4.65% | Potency [9]

Cc1ccc(S(=O)(=O)NC(=O)NC2CCCCCCC2)cc1
inactive: outcome [1] | Potency [2] | Potency [3] | outcome [4] | Potency [5] | Potency [6] | outcome [7] | max response [8] 0.902% | Potency [9]

Cc1ccccc1N1CCN(CCc2nnc3n2CCCC3)CC1
inactive: outcome [1] | Potency [2] | Potency [3] | outcome [4] | Potency [5] | Potency [6] | outcome [7] | max response [8] -6.94% | Potency [9]

C1=CCC(c2ccccc2)CC1 (configuration not stated)
inactive: outcome [1] | Potency [2] | Potency [3] | outcome [4] | Potency [5] | Potency [6] | outcome [7] | max response [8] 4.33% | Potency [9]

CC(=O)c1ccc2c(c1)CCCC2
inactive: outcome [1] | Potency [2] | Potency [3] | outcome [4] | Potency [5] | Potency [6] | outcome [7] | max response [8] -1.61% | Potency [9]

CO[Si](CCCS)(OC)OC
inactive: outcome [1] | Potency [2] | Potency [3] | outcome [4] | Potency [5] | Potency [6] | outcome [7] | max response [8] 0.328% | Potency [9]

Cc1cc(C)cc([N+](=O)[O-])c1
inactive: outcome [1] | Potency [2] | Potency [3] | outcome [4] | Potency [5] | Potency [6] | outcome [7] | max response [8] -13.7% | Potency [9]

F[Si-2](F)(F)(F)(F)F
inactive: outcome [1] | Potency [2] | Potency [3] | outcome [4] | Potency [5] | Potency [6] | outcome [7] | max response [8] -1.11% | Potency [9]

CCCCCCCCC(=O)OCC
inactive: outcome [1] | Potency [2] | Potency [3] | outcome [4] | Potency [5] | outcome [7] | max response [8] 9.15% | Potency [9]

O=c1cc(O)c(Cl)c[nH]1
inactive: outcome [1] | Potency [2] | Potency [3] | outcome [4] | Potency [5] | outcome [7] | max response [8] 4.88% | Potency [9]

CCCCCCCCCCCCCCCCI
inactive: activity change, negative = cytotoxicity [1] -1.23% [at 15.8 µM] | activity change, negative = cytotoxic [2] -10.5% [at 15.8 µM] | cytotoxicity [3] 0.206% [at 15.8 µM] | activity change, negative = cytotoxic [4] 17.3% [at 15.8 µM] | cytotoxicity increase [5] -8.08% [at 15.8 µM] | viability change, negative = cytotoxic [7] -19.7% [at 15.8 µM] | max response [8] -10.6% | activity change [9] -5.96% [at 15.8 µM, stronger effect = higher value]

CCCCCC1Nc2cc(C(F)(F)F)c(S(N)(=O)=O)cc2S(=O)(=O)N1 (configuration not stated)
inactive: outcome [1] | Potency [2] | Potency [3] | outcome [4] | Potency [5] | outcome [7] | max response [8] -1.2% | Potency [9]

CC(=O)OC[C@H]1O[C@@H](OC(C)=O)[C@H](OC(C)=O)[C@@H]1OC(C)=O
inactive: outcome [1] | Potency [2] | Potency [3] | outcome [4] | Potency [5] | outcome [7] | max response [8] 5.33% | Potency [9]

CCC(=O)c1ccc(O)cc1
inactive: outcome [1] | Potency [2] | Potency [3] | outcome [4] | Potency [5] | Potency [6] | outcome [7] | Potency [9]
